The panel holds about 83,000 compounds, 20% with a hit somewhere; the sample as a whole holds those more often.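 Note: values are percent growth. 100 is the growth of untreated cells, values between 100 and 0 indicate rising inhibition; between -100 and 0 indicates cell death.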 Calls of active or inactive are those of the source. The calls were made as follows: active = growth percent below 10; inactive = the rest.

This experiment has as its system MDA-MB-468 breast. Put plainly: NCI-60 one-dose screen, 48 h (100 = growth as untreated, 0 = no growth, -100 = all killed). Conditions: 10 µM unless noted.
Turning to `COc1ccc2c(c1)c(CC(=O)[Se]C)c(C)n2C(=O)c1ccc(Cl)cc1`, the growth is -11.6% (active). In the case of `O=C(/C=C/C12c3ccccc3C(c3ccccc31)C1C(=O)NC(=O)C12)c1ccc(Cl)cc1` (centres undefined), the growth was -19.5% (active). Regarding `Nc1cccc(-c2ccc(COc3ccc(CC4SC(=O)NC4=O)cc3)cc2)c1` (centres undefined), the growth is 29.4% (inactive). Regarding `CO/N=C(/C(=O)NC1C(=O)N2C(C(=O)O)=C(COC(N)=O)CSC12)c1ccco1` (centres undefined), the growth was 109% (inactive). For `CCCCn1c(C)nc2ccc(Nc3nc(Cl)nc4nc[nH]c34)cc21`, the growth was 34.6% (inactive).

In the case of `COc1cc(C2CC(c3cc(Cl)c(C)cc3O)=NN2c2ccc(S(N)(=O)=O)cc2)cc(OC)c1OC` (centres undefined), the growth was 22.7% (inactive). For the molecule `CC(=O)Nc1ccc(S(=O)(=O)N2C(=O)CCC2C(=O)Nc2ccc(Br)cc2)cc1` (centres undefined), the growth was 20.6% (inactive). Consider `COc1cc2oc(-c3cccc(NC(=O)[C@@H](N)C(C)C)c3)cc(=O)c2c(OC)c1OC`, for which the growth is 99.5% (inactive). Take `COc1ccc2c(c1)[n+]([O-])c(C(=O)/C=C/C=C(\Cl)c1cc(OC)c(OC)c(OC)c1)c(C)[n+]2[O-]`: the growth was 62.2% (inactive). On to `CCOC(=O)c1c(C)[nH]c(C)c1C=O`, for which the growth was 99.1% (inactive).

For the molecule `C#COc1cccc(Nc2ncnc3ncc(NC(=O)CCl)cc23)c1`, the growth is 4.95% [6.25 µM] (active). Next, `C[C@]12CC[C@@H]3c4cc(OC(F)F)c(O)cc4CC[C@H]3[C@@H]1CC[C@@H]2OS(N)(=O)=O`: -18.9% (active). For the molecule `CC(/C=N/N1C(=O)c2ccccc2C1=O)c1ccccc1` (centres undefined), the growth was 95.9% (inactive). Consider `CCCCOc1ccc(S(=O)(=O)N2CCN(c3nc(C)cc(N4CCOCC4)n3)CC2)cc1`, for which the growth was 34.8% (inactive).

(Values after PubChem BioAssay (NCI).)
